Assay outcomes deposited in PubChem BioAssay by several laboratories.
Most compounds without a hit are left out; they make up all but 5.4% or so of the library.
Granule exo inh – lytic granule exocytosis inhibition; TALL-104 LAMP-1 surface exposure, flow cytometry; cells stimulated with thapsigargin and PMA; inhibition, % at 10 µM; 0.66% of 360,000 active;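 active means inhibition above about 55%, limit read from the data; inconclusive means no clear call, values can overlap the other calls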
SMARCA2 act – SMARCA2 function activation, primary screen. 1% of 370,000 active. activation, % at 9.1 µM. MG213 cells, MMTV-luciferase reporter, dexamethasone, overnight; in the data active means activation above about 7.8%;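 further: 0% = vehicle wells and 100% = reference activator wells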
PfM18AAP inh – PfM18AAP enzyme inhibition. recombinant PfM18AAP, H-Glu-NHMec fluorogenic cleavage. inhibition, % at 7.35 µM. 1.2% of 290,000 active;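 active means inhibition above the campaign mean inhibition over all tested compounds plus 3 SD, cut at about 28% in these data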;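 further: 0% = plate median of test compound wells and 100% = 2 mM ZnCl2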
beta cell repl – induces beta-cell replication in MIN6 cells; MIN6 cells proliferation, ATPlite luminescence, 48 h; cells starved in 0.2% serum; 100% = growth in 10% serum; proliferation, % at 10 µM; 0.29% of 330,000 active;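 active means compounds whose signal lies at least 3.5 SD above the mean of all wells on their plate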;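 further: 0% = DMSO-treated cells in low-serum medium and 100% = 10% serum control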
ALR inh – human ALR oxidase inhibition via reduced H2O2 | P55789 | purified ALR, DTT oxidation, H2O2 HRP-luminol luminescence | inhibition, % (test concentration not listed) | 3.8% of 290,000 active | AID 485317;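 active means mean replicate inhibition above about 79%, with every replicate also reaching it, limit read from the data; inconclusive means only one of the two criteria met; inactive means mean below limit and not every replicate reaching it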
Target sequence (P55789 whole entry, looked up): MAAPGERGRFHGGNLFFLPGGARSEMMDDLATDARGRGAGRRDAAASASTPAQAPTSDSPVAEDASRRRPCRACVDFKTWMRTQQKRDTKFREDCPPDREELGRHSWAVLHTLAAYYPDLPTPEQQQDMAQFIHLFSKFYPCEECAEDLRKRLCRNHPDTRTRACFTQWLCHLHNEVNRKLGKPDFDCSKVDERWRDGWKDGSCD
JMJD2C inh – human JMJD2C demethylase inhibition; GST-JMJD2C(1-420) H3K9me3 demethylation, DELFIA europium; inhibition, % at 2.35 µM; 0.069% of 330,000 active; AID 2099;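 active means more than half of a compound's replicate wells show inhibition beyond 50%, single wells judged on their own value; inconclusive means some, but no more than half, of replicates pass 50% inhibition; inactive means no replicate passes 50% inhibition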;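 further: signal counts dimethyl H3K9 product captured on neutravidin plate; 0% = median of DMSO wells and 100% = 0.3 times that DMSO median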
Target sequence (Q9H3R0 1-420 limits assumed): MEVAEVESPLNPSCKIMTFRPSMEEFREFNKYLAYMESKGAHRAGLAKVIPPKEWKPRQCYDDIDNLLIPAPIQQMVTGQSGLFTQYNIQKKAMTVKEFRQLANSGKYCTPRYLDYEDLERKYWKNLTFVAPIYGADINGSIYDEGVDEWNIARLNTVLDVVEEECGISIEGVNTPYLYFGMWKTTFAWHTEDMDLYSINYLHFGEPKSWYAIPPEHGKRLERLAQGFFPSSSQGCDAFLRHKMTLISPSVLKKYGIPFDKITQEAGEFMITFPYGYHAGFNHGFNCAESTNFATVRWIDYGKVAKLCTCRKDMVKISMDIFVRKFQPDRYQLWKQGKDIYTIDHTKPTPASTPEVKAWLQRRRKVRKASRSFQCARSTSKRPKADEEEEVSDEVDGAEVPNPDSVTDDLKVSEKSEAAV
SMARCA2 act conf – confirmation of SMARCA2 (BRM) function activators; shares compounds with SMARCA2 act; MG213 cells, MMTV-luciferase with dexamethasone, luminescence, overnight; MG213 cells expressing E1A, Rb sequestered; DMSO wells 0%, reference activator 100%; activation, % at 9.1 µM; 30% of 3,500 active; AID 652260;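 active means activation above its plate's cutoff, the mean activation of tested wells plus 3 SD, cut at about 7.9% in these data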
GAL4-VP16 Luc – GAL4-VP16 reporter activation counter-screen; AID 686939; HEK293 GAL4-VP16 pG5luc reporter, luciferase luminescence; scaled: DMSO wells 0%, SAHA wells 100%; shares compounds with SMARCA2 act; 41% of 3,500 active; activation, % at 9.1 µM;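 active means activation above the solvent-only control well mean plus 3 SD, averaged across control plates, cut at about 5.2% in these data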
Numbers without * were called inactive; ! = a repeat was not active.

Screening COc1cc(SC)ccc1C(=O)Nc1c(C)cccc1C returned Granule exo inh -1.7, SMARCA2 act -2.2, PfM18AAP inh 4.7, beta cell repl 2.3 and JMJD2C inh -1.2.
For CCN(CC)Cc1cc(Nc2ccnc3cc(Cl)ccc23)ccc1O the results were Granule exo inh 27.3, SMARCA2 act 8.2*, PfM18AAP inh -0.1, beta cell repl -8.0, ALR inh 35.2, JMJD2C inh -28.7, SMARCA2 act conf 20.4*! and GAL4-VP16 Luc -2.2.
`Cc1cc(NC(=O)Nc2cccc(F)c2)n(-c2ccccc2)n1` gave SMARCA2 act -0.7.
For CCOc1ccccc1/C=C/c1onc(C)c1S(=O)(=O)N1CCC(C(=O)NC)CC1 the results were Granule exo inh -4.5, SMARCA2 act -3.7, PfM18AAP inh -2.8, beta cell repl -2.3, ALR inh -8.1 and JMJD2C inh 5.8.
Screening O=C(NCC1OCCc2ccccc21)c1ccc(NC(=O)c2ccc(Cl)cc2Cl)cc1 (stereo unspecified) returned Granule exo inh -0.2, SMARCA2 act 9.4*, PfM18AAP inh 2.7, beta cell repl -3.6, ALR inh 0.2, JMJD2C inh -4.1, SMARCA2 act conf -4.0 and GAL4-VP16 Luc 0.6.
`CCOc1ccccc1N1CC(C(=O)Nc2ccccc2N2CCOCC2)CC1=O` (stereo unspecified) gave Granule exo inh -2.4, SMARCA2 act 0.3, PfM18AAP inh -0.7, beta cell repl -2.8, ALR inh -23.6 and JMJD2C inh -24.1.
For COc1cccc(CC(=O)Nc2ccc(S(=O)(=O)Nc3nccs3)cc2)c1 the results were Granule exo inh 12.5, SMARCA2 act 8.4*, beta cell repl -2.0, ALR inh 1.4, JMJD2C inh -2.9, SMARCA2 act conf -1.6 and GAL4-VP16 Luc 2.3.
`Cc1ccc(CN(C)C[C@H]2OCc3cnnn3CCCC(=O)N([C@H](C)CO)C[C@@H]2C)cc1` gave SMARCA2 act 1.6.
COc1ccc(OCc2cc(C(=O)N3C[C@@H](C)O[C@@H](C)C3)no2)c(Cl)c1 was read as Granule exo inh -0.3, SMARCA2 act 8.3*, PfM18AAP inh -5.9, beta cell repl 0.1, ALR inh -5.2, JMJD2C inh 5.9, SMARCA2 act conf 3.4 and GAL4-VP16 Luc 3.6.
O=C(CCc1ccccc1)N/N=C/c1cccc([N+](=O)[O-])c1 was read as Granule exo inh -0.9, SMARCA2 act -3.7, PfM18AAP inh -2.4, beta cell repl -0.9, ALR inh 1.5 and JMJD2C inh 0.1.
Screening Cc1cc2oc(C(=O)Nc3nonc3C)c(C)c2cc1C returned Granule exo inh -7.5, SMARCA2 act 8.9*, PfM18AAP inh 14.1, beta cell repl -1.3, ALR inh 0.4, JMJD2C inh 6.6, SMARCA2 act conf 7.3 and GAL4-VP16 Luc 11.0*.
For Fc1ccc(N/N=C/c2cccnc2)c(F)c1 the results were Granule exo inh -1.2, SMARCA2 act 8.4*, PfM18AAP inh -6.4, beta cell repl -1.7, ALR inh 54.2, JMJD2C inh 3.5, SMARCA2 act conf 1.4 and GAL4-VP16 Luc 0.9.
`O=C(NNC1=C(C(=O)C(F)(F)F)CCC1)c1ccc(Cl)cc1` gave Granule exo inh 1.8, SMARCA2 act 14.1*, PfM18AAP inh 0.5, beta cell repl -4.4, ALR inh 9.5, JMJD2C inh 2.4, SMARCA2 act conf -4.8 and GAL4-VP16 Luc -0.2.
CCCCN1C(=O)N2CCc3ccccc3C2CS1(=O)=O (stereo unspecified) was read as SMARCA2 act 0.6.
c1ccc2c(c1)Cc1cc3ccccc3nc1-2 was read as Granule exo inh -1.7, SMARCA2 act 8.8*, PfM18AAP inh 1.3, beta cell repl -5.0, JMJD2C inh -33.0, SMARCA2 act conf 12.8* and GAL4-VP16 Luc 10.5*.
`COc1ccc2ccccc2c1/C=N/n1cnnc1` gave Granule exo inh -0.5, SMARCA2 act 0.9, PfM18AAP inh -1.2, beta cell repl 0.9, ALR inh -21.4 and JMJD2C inh 0.6.
For Cc1ccc2c(c1)sc[n+]2Cc1ccccc1 the results were Granule exo inh 17.3, SMARCA2 act 10.1*, PfM18AAP inh 26.9, beta cell repl -6.4, ALR inh 11.2, JMJD2C inh 8.9, SMARCA2 act conf 3.5 and GAL4-VP16 Luc 7.8*.
O=C1/C(=C/c2cccs2)Cc2ccccc21 was read as Granule exo inh 1.3, SMARCA2 act 9.6*, PfM18AAP inh -5.1, beta cell repl 0.0, ALR inh -1.0, JMJD2C inh -42.8, SMARCA2 act conf 8.3* and GAL4-VP16 Luc 2.7.
For CC(C)CNC(=O)OCc1cn(Cc2ccc(Cl)cc2)nn1 the results were SMARCA2 act -2.1.
For Cn1c(SCC(=O)Nc2ccc(S(=O)(=O)Nc3nccs3)cc2)nc2sc3c(c2c1=O)CCCC3 the results were SMARCA2 act 11.0*, SMARCA2 act conf 2.8 and GAL4-VP16 Luc 1.1.
Screening NNC(=O)c1nnsc1-c1csnn1 returned Granule exo inh -3.6, SMARCA2 act 9.1*, SMARCA2 act conf -1.4 and GAL4-VP16 Luc 0.0.
For O=c1cc(-c2ccc(O)c(O)c2)oc2ccc3ccccc3c12 the results were Granule exo inh -2.9, SMARCA2 act 8.2*, beta cell repl -6.4, SMARCA2 act conf -6.7 and GAL4-VP16 Luc 5.2*.
For Cc1nn(-c2ccccc2)c(Cl)c1/C=N/Nc1ccc(Cl)c(C(=O)O)c1 the results were Granule exo inh 2.4, SMARCA2 act 8.9*, PfM18AAP inh 3.0, beta cell repl 0.0, ALR inh 95.8*, JMJD2C inh 11.7, SMARCA2 act conf 9.4* and GAL4-VP16 Luc 13.6*.
`Cc1nc2nc(-c3cccs3)cn2nc1C` gave Granule exo inh 3.5, SMARCA2 act 10.4*, PfM18AAP inh -8.3, beta cell repl -2.7, ALR inh -18.6, JMJD2C inh -6.3, SMARCA2 act conf 11.3* and GAL4-VP16 Luc 12.8*.
